Results taken from the antibiotic and cytotoxicity screens of Wong et al. (2023).
In all, about 39,000 compounds went through this assay and about 3,300 (8.5%) were called active. Many of the other results were omitted from the sample, so actives are more common in it than they were.

test system: HepG2; experiment: cytotoxicity call (relative viability < 0.9); settings: 10 µM

SMILES	cytotoxicity call
C[C@@H]1CN([C@@H](C)CO)C(=O)c2cc(NC(=O)NC3CCCCC3)ccc2O[C@@H](C)CCCCO[C@H]1CN(C)Cc1ccc(Cl)c(Cl)c1	active
C[C@@H]1CCCCO[C@H](CN(C)S(=O)(=O)c2ccc(Cl)cc2)[C@@H](C)CN([C@@H](C)CO)C(=O)c2cc(NS(=O)(=O)c3ccc(Cl)cc3)ccc2O1	inactive
c1ccc(CNc2ccc3c(ccc4c5ccccc5[nH]c34)n2)cc1	active
COc1ccc(S(=O)(=O)Nc2ccc3c(c2)C(=O)N([C@@H](C)CO)C[C@H](C)[C@H](CN(C)CC2CCCCC2)OCCCC[C@H](C)O3)cc1	inactive
C[C@H](CO)N1C[C@H](C)[C@H](CN(C)S(C)(=O)=O)Oc2ccc(NC(=O)CCCCCC(=O)Nc3ccccc3N)cc2CC1=O	inactive
COc1ccc(CN(C)C[C@@H]2Oc3ccc(NC(=O)CCCCCC(=O)Nc4ccccc4N)cc3CC(=O)N([C@H](C)CO)C[C@@H]2C)cc1	inactive
C[C@@H]1CN([C@@H](C)CO)C(=O)c2cc(-c3ccncc3)cnc2O[C@@H]1CN(C)S(=O)(=O)c1ccc(F)cc1	inactive
C[C@H](CO)N1C[C@H](C)[C@H](CN(C)Cc2ccc(C(F)(F)F)cc2)OCc2ccccc2-c2ccccc2C1=O	inactive
COc1cccc(NC(=O)N(C)C[C@H]2Oc3cc(C#CC4(O)CCCC4)ccc3S(=O)(=O)N([C@@H](C)CO)C[C@H]2C)c1	inactive
CNC[C@@H]1OCCCC[C@H](C)Oc2ccc(NC(=O)c3ccncc3)cc2C(=O)N([C@@H](C)CO)C[C@@H]1C	inactive
Cn1nnc(NCc2ccccc2)n1	inactive
C[C@@H]1CN([C@H](C)CO)C(=O)Cc2cc(NS(=O)(=O)c3ccc(F)cc3)ccc2O[C@H]1CN(C)Cc1ccncc1	inactive
Cc1ccc(S(=O)(=O)N(C)C[C@@H]2OCCCC[C@H](C)Oc3ccc(NC(=O)CCC(F)(F)F)cc3C(=O)N([C@H](C)CO)C[C@H]2C)cc1	inactive
C[C@@H]1CN([C@H](C)CO)C(=O)c2cc(NC(=O)CCN3CCOCC3)ccc2O[C@H]1CN(C)CC1CCCCC1	inactive
CC(C)NC(=O)Nc1ccc2c(c1)C(=O)N([C@H](C)CO)C[C@H](C)[C@H](CN(C)C(=O)Nc1cccc3ccccc13)OCCCC[C@H](C)O2	active
C[C@@H]1CCCCO[C@H](CN(C)Cc2ccncc2)[C@H](C)CN([C@H](C)CO)C(=O)c2cc(NS(=O)(=O)c3ccc(Cl)cc3)ccc2O1	inactive
C[C@H](CO)N1C[C@H](C)[C@H](CN(C)Cc2ccncc2)Oc2c(NS(=O)(=O)c3ccc(F)cc3)cccc2C1=O	inactive
C[C@H]1CCCCO[C@@H](CN(C)CC2CCCCC2)[C@@H](C)CN([C@@H](C)CO)C(=O)c2cc(NC(=O)Nc3ccccc3)ccc2O1	active
NC(=O)CC1=NC(=O)CS1	inactive
CN(C[C@@H](O)CN)S(=O)(=O)c1ccccc1	inactive
C[C@@H]1CN([C@@H](C)CO)C(=O)c2cc(NS(=O)(=O)c3ccc(Cl)cc3)ccc2O[C@@H](C)CCCCO[C@@H]1CN(C)Cc1ccncc1	inactive

SMILES	cytotoxicity call
C[C@@H]1CN([C@@H](C)CO)C(=O)Cc2cc(NC(=O)CCCCCC(=O)Nc3ccccc3N)ccc2O[C@@H]1CN(C)CC1CCCCC1	active
C[C@@H]1CN([C@@H](C)CO)C(=O)c2cccc(NS(=O)(=O)c3ccc(F)cc3)c2O[C@@H]1CN(C)S(=O)(=O)c1cn(C)cn1	inactive
C[C@@H]1CN([C@@H](C)CO)C(=O)c2cc(NS(=O)(=O)c3cn(C)cn3)ccc2O[C@@H](C)CCCCO[C@H]1CN(C)C(=O)CCCN(C)C	inactive
C[C@H](CO)N1C[C@H](C)[C@@H](CN(C)Cc2ccc(Oc3ccccc3)cc2)Oc2c(NC(=O)c3nc4ccccc4s3)cccc2C1=O	active
O=C(C[C@H]1C[C@@H]2c3cc(NC(=O)NC4CCCC4)ccc3O[C@@H]2[C@H](CO)O1)NCc1ccc(Oc2ccccc2)cc1	active
C[C@H](CO)N1C[C@H](C)[C@H](CN(C)Cc2ccc(C(F)(F)F)cc2)Oc2c(NC(=O)Nc3ccc4c(c3)OCO4)cccc2C1=O	inactive
C[C@@H]1CN([C@H](C)CO)C(=O)c2cc(NS(=O)(=O)c3ccc(F)cc3)ccc2O[C@@H]1CN(C)Cc1ccc(Oc2ccccc2)cc1	active
O=C1C[C@@H](c2ccc(O[C@@H]3O[C@H](CO)[C@@H](O)[C@H](O)[C@H]3O)cc2)Oc2cc(O)ccc21	inactive
COc1ccc(S(=O)(=O)Nc2ccc3c(c2)C(=O)N([C@H](C)CO)C[C@H](C)[C@@H](CN(C)C(=O)Nc2c(C)noc2C)OCCCC[C@@H](C)O3)cc1	inactive
Cc1noc(C)c1NC(=O)N(C)C[C@@H]1Oc2ccc(NS(=O)(=O)c3c(C)noc3C)cc2C(=O)N([C@@H](C)CO)C[C@H]1C	inactive
CN1CCN(C)[C@@H](CO)C1	inactive
O=C(CN1CCOCC1)N[C@H]1CC[C@@H](CCn2cc(C3CC3)nn2)O[C@H]1CO	active
C[C@H](CO)N1C[C@H](C)[C@@H](CN(C)Cc2ccc3c(c2)OCO3)OCCCC[C@H](C)Oc2ccc(NC(=O)Nc3ccc(C(F)(F)F)cc3)cc2C1=O	active
C[C@@H]1CN([C@H](C)CO)C(=O)c2cc(NS(=O)(=O)c3ccc(Cl)cc3)ccc2O[C@@H](C)CCCCO[C@@H]1CN(C)Cc1ccncc1	inactive
CC(=O)N(C)C[C@H]1Oc2ncc(C#C[C@@H](C)O)cc2C(=O)N([C@H](C)CO)C[C@H]1C	inactive
C[C@H](CO)N1C[C@H](C)[C@@H](CN(C)C(=O)NC2CCCCC2)Oc2c(NS(=O)(=O)c3cn(C)cn3)cccc2C1=O	inactive
Cc1cc(C(=O)Nc2cccc3c2O[C@@H](CN(C)C(=O)Nc2ccc4c(c2)OCO4)[C@H](C)CN([C@H](C)CO)C3=O)n(C)n1	inactive
CC(C)NC(=O)Nc1cccc2c1O[C@@H](CN(C)Cc1ccc(Oc3ccccc3)cc1)[C@H](C)CN([C@H](C)CO)C2=O	inactive
C[C@@H]1CCCCO[C@H](CN(C)C(=O)Nc2ccc(C(F)(F)F)cc2)[C@@H](C)CN([C@H](C)CO)C(=O)c2cc(NS(C)(=O)=O)ccc2O1	inactive
C[C@@H]1CN([C@@H](C)CO)C(=O)Cc2cc(NC(=O)Nc3ccc(C(F)(F)F)cc3)ccc2O[C@H]1CN(C)S(C)(=O)=O	inactive
C[C@@H]1CN([C@@H](C)CO)C(=O)Cc2cc(NS(=O)(=O)c3ccc(Cl)cc3)ccc2O[C@@H]1CN(C)C	inactive
